# PubChem BioAssay (NCI)
# Where “and” joins values, the source holds several entries; their conditions need not be identical. Equal entries are not always repeated. About 79,000 compounds went through this panel and 15% of them were active in at least one assay; those are over-represented in the sample as a whole. Some structures have more than one record in an assay (separate samples or runs), and their calls can disagree. Calls of active or inactive are those of the source. Rule as the data show it: active = growth inhibition above about 70%; inactive = the rest.
# What was measured:
# [1] = NCI Yeast Anticancer Drug Screen. Data for the wt1 strain (AID 149);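 also: 0% = growth of vehicle-treated wt1 cultures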; conditions: S. cerevisiae wt1 strain (SPY 50644) growth inhibition, stronger effect = higher value
# Summary of the method: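 The wt1 strain was treated with compounds, and growth was compared with vehicle-treated cultures to give inhibition.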
# [2] = NCI Yeast Anticancer Drug Screen. Data for the rad50EPP+ strain (AID 151);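 also: 0% = growth of vehicle-treated control cultures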; conditions: S. cerevisiae rad50 mutant strain, stronger effect = higher value
# Summary of the method: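 In this screen, rad50EPP+ yeast were exposed to compounds. Growth inhibition was scored against vehicle-treated controls.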
# [3] = NCI Yeast Anticancer Drug Screen. Data for the rad50 strain (AID 155);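 also: 0% = growth of vehicle-only cultures of the same strain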; conditions: S. cerevisiae rad50 strain growth inhibition, stronger effect = higher value
# Summary of the method: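 Cells are treated with compound, grown, and their growth is then scored against vehicle-only cultures of the same repair-deficient yeast strain.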
# [4] = NCI Yeast Anticancer Drug Screen. Data for the rad14 strain (AID 159);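 also: 0% = growth of vehicle-treated control cultures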; conditions: S. cerevisiae rad14 strain growth inhibition, stronger effect = higher value
# Summary of the method: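 Readout: yeast growth inhibition, referenced to vehicle-only cultures. Strain bears a defined alteration in DNA damage repair.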
# [5] = NCI Yeast Anticancer Drug Screen. Data for the sgs1 mgt1 strain (AID 161);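 also: 0% = growth of cultures given vehicle only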; conditions: S. cerevisiae sgs1 mgt1 strain, stronger effect = higher value
# Summary of the method: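 Mutant yeast exposed to compound; growth scored against vehicle-only wells.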
# [6] = NCI Yeast Anticancer Drug Screen. Data for the CLN2oe strain (AID 163);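 also: 0% = growth of vehicle-only control cultures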; conditions: S. cerevisiae CLN2oe strain, stronger effect = higher value
# Summary of the method: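 Inhibition relative to vehicle-treated yeast is reported. Cells: strain with genetic alteration in cell-cycle control, grown with compound.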
# [7] = NCI Yeast Anticancer Drug Screen. Data for the cln2 rad14 strain (AID 165);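 also: 0% = growth equal to vehicle treated cultures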; conditions: S. cerevisiae cln2 rad14 strain, stronger effect = higher value
# Summary of the method: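 Each compound was tested on cln2 rad14 yeast. Inhibition of growth was calculated against vehicle-exposed controls.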
# [8] = NCI Yeast Anticancer Drug Screen. Data for the bub3 strain (AID 167); conditions: S. cerevisiae bub3 mutant strain, stronger effect = higher value
# Summary of the method: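 Part of a panel of yeast mutants defective in DNA damage repair or cell cycle regulation. Each strain is grown with compound, and inhibition is calculated relative to solvent-treated cultures.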
# [9] = NCI Yeast Anticancer Drug Screen. Data for the wt2 strain (AID 169);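 also: 0% = growth of vehicle-treated yeast cultures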; conditions: S. cerevisiae wt2 strain growth inhibition, stronger effect = higher value
# Summary of the method: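 Inhibition of yeast growth was determined after compound treatment, normalised to controls receiving only vehicle.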
# [10] = NCI Yeast Anticancer Drug Screen. Data for the mlh1 strain (AID 171);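 also: 0% = growth of vehicle-treated control cultures of the same strain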; conditions: S. cerevisiae mlh1 strain growth inhibition, stronger effect = higher value
# Summary of the method: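 Vehicle-normalised growth inhibition of a repair- or checkpoint-altered yeast strain following compound treatment.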
# [11] = NCI Yeast Anticancer Drug Screen. Data for the sgs1 strain (AID 173);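 also: 0% = growth of vehicle-only control cultures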; conditions: S. cerevisiae sgs1 mutant, stronger effect = higher value
# Summary of the method: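 Screen format: yeast with repair or checkpoint alterations, compound exposure, growth read relative to vehicle.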
# [12] = NCI Yeast Anticancer Drug Screen. Data for the mlh1 rad18 strain (AID 175); conditions: S. cerevisiae mlh1 rad18 strain growth inhibition, stronger effect = higher value
# Summary of the method: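 Vehicle-treated cultures served as the reference for growth inhibition in a yeast strain carrying DNA damage repair alterations exposed to each compound.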
# [13] = NCI Yeast Anticancer Drug Screen. Data for the rad18 strain (AID 177); conditions: S. cerevisiae rad18 mutant growth inhibition, stronger effect = higher value
# Summary of the method: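 Test articles were incubated with altered yeast defective in DNA damage repair. Results are given as inhibition of growth versus vehicle.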
# [14] = NCI Yeast Anticancer Drug Screen. Data for the mec2-1 strain (AID 157); conditions: S. cerevisiae mec2-1 strain, stronger effect = higher value
# Summary of the method: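 Vehicle-treated cultures served as reference for growth inhibition of compound-exposed mec2-1 yeast.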
# [15] = at 5.0 µM (retest, dose inferred, filed as 0.5)
# [16] = at 50.0 µM (retest, dose inferred, filed as 5.0)
smiles,measurement,setting,value
CCC1SC(=S)N(c2ccc(Cl)cc2)C1=O (stereo not drawn),growth inhibition,[1]; at 1.2 µM,-2% (inactive)
same,growth inhibition,[1]; at 3.7 µM,-2% (inactive)
same,growth inhibition,[1]; at 11.0 µM,10% (inactive)
same,growth inhibition,[1]; at 33.0 µM,23% (inactive)
same,growth inhibition,[1]; at 100.0 µM,78% (active)
same,growth inhibition,[2]; at 1.2 µM,-5% (inactive)
same,growth inhibition,[2]; at 3.7 µM,21% (inactive)
same,growth inhibition,[2]; at 11.0 µM,42% (inactive)
same,growth inhibition,[2]; at 33.0 µM,96% (active)
same,growth inhibition,[2]; at 100.0 µM,98% (active)
same,growth inhibition,[3]; at 1.2 µM,-17% (inactive)
same,growth inhibition,[3]; at 3.7 µM,-19% (inactive)
same,growth inhibition,[3]; [15],8% (inactive)
same,growth inhibition,[3]; at 11.0 µM,6% (inactive)
same,growth inhibition,[3]; at 33.0 µM,84% (active)
same,growth inhibition,[3]; [16],35% (inactive)
same,growth inhibition,[3]; at 50.0 µM,45% (inactive)
same,growth inhibition,[3]; at 100.0 µM,96% (active)
same,growth inhibition,[4]; at 1.2 µM,4% (inactive)
same,growth inhibition,[4]; at 3.7 µM,1% (inactive)
same,growth inhibition,[4]; at 11.0 µM,12% (inactive)
same,growth inhibition,[4]; at 33.0 µM,26% (inactive)
same,growth inhibition,[4]; at 100.0 µM,75% (active)
same,growth inhibition,[5]; [15],4% (inactive)
same,growth inhibition,[5]; [16],68% (inactive)
same,growth inhibition,[5]; at 50.0 µM,66% (inactive)
same,growth inhibition,[6]; at 1.2 µM,-9% (inactive)
same,growth inhibition,[6]; at 3.7 µM,-10% (inactive)
same,growth inhibition,[6]; at 11.0 µM,-16% (inactive)
same,growth inhibition,[6]; at 33.0 µM,-20% (inactive)
same,growth inhibition,[6]; at 100.0 µM,75% (active)
same,growth inhibition,[7]; [15],-3% (inactive)
same,growth inhibition,[7]; [16],-4% (inactive)
same,growth inhibition,[7]; at 50.0 µM,-11.6% (inactive)
same,growth inhibition,[8]; at 1.2 µM,-11% (inactive)
same,growth inhibition,[8]; at 3.7 µM,-10% (inactive)
same,growth inhibition,[8]; [15],-6% (inactive)
same,growth inhibition,[8]; at 11.0 µM,-13% (inactive)
same,growth inhibition,[8]; at 33.0 µM,22% (inactive)
same,growth inhibition,[8]; [16],44% (inactive)
same,growth inhibition,[8]; at 50.0 µM,6.05% (inactive)
same,growth inhibition,[8]; at 100.0 µM,97% (active)
same,growth inhibition,[9]; at 1.2 µM,-5% (inactive)
same,growth inhibition,[9]; at 3.7 µM,1% (inactive)
same,growth inhibition,[9]; at 11.0 µM,20% (inactive)
same,growth inhibition,[9]; at 33.0 µM,65% (inactive)
same,growth inhibition,[9]; at 100.0 µM,92% (active)
same,growth inhibition,[10]; at 1.2 µM,-14% (inactive)
same,growth inhibition,[10]; at 3.7 µM,-10% (inactive)
same,growth inhibition,[10]; at 11.0 µM,-10% (inactive)
same,growth inhibition,[10]; at 33.0 µM,48% (inactive)
same,growth inhibition,[10]; at 100.0 µM,97% (active)
same,growth inhibition,[11]; at 1.2 µM,-8% (inactive)
same,growth inhibition,[11]; at 3.7 µM,-8% (inactive)
same,growth inhibition,[11]; at 11.0 µM,22% (inactive)
same,growth inhibition,[11]; at 33.0 µM,75% (active)
same,growth inhibition,[11]; at 100.0 µM,98% (active)
same,growth inhibition,[12]; [15],0% (inactive)
same,growth inhibition,[12]; [16],71% (active)
same,growth inhibition,[12]; at 50.0 µM,65% (inactive)
same,growth inhibition,[13]; at 1.2 µM,-8% (inactive)
same,growth inhibition,[13]; at 3.7 µM,-10% (inactive)
same,growth inhibition,[13]; at 11.0 µM,-3% (inactive)
same,growth inhibition,[13]; at 33.0 µM,48% (inactive)
same,growth inhibition,[13]; at 100.0 µM,87% (active)
O=C(/C(=C/c1ccccc1)CBr)c1ccccc1,growth inhibition,[1]; at 1.2 µM,0% (inactive)
same,growth inhibition,[1]; at 3.7 µM,11% (inactive)
same,growth inhibition,[1]; at 11.0 µM,43% (inactive)
same,growth inhibition,[1]; at 33.0 µM,90% (active)
same,growth inhibition,[1]; at 100.0 µM,99% (active)
same,growth inhibition,[2]; at 1.2 µM,17% (inactive)
same,growth inhibition,[2]; at 3.7 µM,50% (inactive)
same,growth inhibition,[2]; at 11.0 µM,82% (active)
same,growth inhibition,[2]; at 33.0 µM,96% (active)
same,growth inhibition,[2]; at 100.0 µM,99% (active)
same,growth inhibition,[3]; at 1.2 µM,4% (inactive)
same,growth inhibition,[3]; at 3.7 µM,15% (inactive)
same,growth inhibition,[3]; [15],22% (inactive)
same,growth inhibition,[3]; at 11.0 µM,61% (inactive)
same,growth inhibition,[3]; at 33.0 µM,96% (active)
same,growth inhibition,[3]; [16],98% (active)
same,growth inhibition,[3]; at 50.0 µM,66.5% (inactive) and 79.2% (active)
same,growth inhibition,[3]; at 100.0 µM,99% (active)
same,growth inhibition,[14]; at 1.2 µM,3% (inactive)
same,growth inhibition,[14]; at 3.7 µM,12% (inactive)
same,growth inhibition,[14]; [15],3% (inactive)
same,growth inhibition,[14]; at 11.0 µM,58% (inactive)
same,growth inhibition,[14]; at 33.0 µM,96% (active)
same,growth inhibition,[14]; [16],98% (active)
same,growth inhibition,[14]; at 50.0 µM,80.5% (active) and 61.1% (inactive)
same,growth inhibition,[14]; at 100.0 µM,99% (active)
same,growth inhibition,[4]; at 1.2 µM,3% (inactive)
same,growth inhibition,[4]; at 3.7 µM,9% (inactive)
same,growth inhibition,[4]; at 11.0 µM,38% (inactive)
same,growth inhibition,[4]; at 33.0 µM,93% (active)
same,growth inhibition,[4]; at 100.0 µM,99% (active)
same,growth inhibition,[5]; [15],50% (inactive)
same,growth inhibition,[5]; [16],99% (active)
same,growth inhibition,[5]; at 50.0 µM,74% (active) and 59% (inactive)
same,growth inhibition,[7]; [15],25% (inactive)
same,growth inhibition,[7]; [16],93% (active)
same,growth inhibition,[7]; at 50.0 µM,41.5% (inactive) and 67.5% (inactive)
same,growth inhibition,[8]; at 1.2 µM,-3% (inactive)
same,growth inhibition,[8]; at 3.7 µM,0% (inactive)
same,growth inhibition,[8]; [15],22% (inactive)
same,growth inhibition,[8]; at 11.0 µM,54% (inactive)
same,growth inhibition,[8]; at 33.0 µM,94% (active)
same,growth inhibition,[8]; [16],94% (active)
same,growth inhibition,[8]; at 50.0 µM,57.4% (inactive) and 83.7% (active)
same,growth inhibition,[8]; at 100.0 µM,99% (active)
same,growth inhibition,[9]; at 1.2 µM,4% (inactive)
same,growth inhibition,[9]; at 3.7 µM,14% (inactive)
same,growth inhibition,[9]; at 11.0 µM,62% (inactive)
same,growth inhibition,[9]; at 33.0 µM,95% (active)
same,growth inhibition,[9]; at 100.0 µM,99% (active)
same,growth inhibition,[10]; at 1.2 µM,3% (inactive)
same,growth inhibition,[10]; at 3.7 µM,11% (inactive)
same,growth inhibition,[10]; at 11.0 µM,67% (inactive)
same,growth inhibition,[10]; at 33.0 µM,97% (active)
same,growth inhibition,[10]; at 100.0 µM,99% (active)
same,growth inhibition,[12]; [15],68% (inactive)
same,growth inhibition,[12]; [16],99% (active)
same,growth inhibition,[12]; at 50.0 µM,74.5% (active) and 90.6% (active)
same,growth inhibition,[13]; at 1.2 µM,6% (inactive)
same,growth inhibition,[13]; at 3.7 µM,22% (inactive)
same,growth inhibition,[13]; at 11.0 µM,81% (active)
same,growth inhibition,[13]; at 33.0 µM,96% (active)
same,growth inhibition,[13]; at 100.0 µM,99% (active)
